CD11b adhes inh: blocks human CD11b/CD18 adhesion to fibrinogen; K562 CD11b/CD18 adhesion to fibrinogen, ATPlite luminescence; Mn2+ added to activate the integrin; AID 1497; 93,000 compounds, 0.54% hits; inhibition, % at 10 µM;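 active = primary inhibition of 50% or more at 10 µM, then 40% or more on retest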
Target sequence (P05107 whole entry, looked up, other chains not shown): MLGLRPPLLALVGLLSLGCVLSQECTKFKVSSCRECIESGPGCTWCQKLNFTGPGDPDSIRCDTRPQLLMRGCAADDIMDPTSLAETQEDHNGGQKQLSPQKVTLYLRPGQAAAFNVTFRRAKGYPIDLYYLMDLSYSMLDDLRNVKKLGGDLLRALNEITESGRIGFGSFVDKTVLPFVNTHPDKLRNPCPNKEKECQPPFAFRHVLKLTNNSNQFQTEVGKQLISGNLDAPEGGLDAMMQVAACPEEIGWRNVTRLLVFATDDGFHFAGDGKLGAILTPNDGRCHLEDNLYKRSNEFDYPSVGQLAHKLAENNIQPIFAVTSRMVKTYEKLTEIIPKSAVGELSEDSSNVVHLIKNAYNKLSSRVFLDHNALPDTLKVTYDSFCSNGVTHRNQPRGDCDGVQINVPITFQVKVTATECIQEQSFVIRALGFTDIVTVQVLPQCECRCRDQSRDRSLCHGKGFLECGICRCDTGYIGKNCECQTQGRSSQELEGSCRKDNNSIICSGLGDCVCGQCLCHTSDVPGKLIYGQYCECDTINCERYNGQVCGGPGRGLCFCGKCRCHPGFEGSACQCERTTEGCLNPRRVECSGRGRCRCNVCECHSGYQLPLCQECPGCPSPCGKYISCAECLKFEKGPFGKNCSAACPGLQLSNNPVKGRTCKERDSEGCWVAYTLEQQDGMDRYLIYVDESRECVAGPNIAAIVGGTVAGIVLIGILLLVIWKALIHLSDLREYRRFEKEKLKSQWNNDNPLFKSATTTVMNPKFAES
Pyk2 oligo antag: antagonists of human Pyk2 oligomerization; Q293 cells, Pyk2 FERM NanoBiT luminescence; hits give low values; 99,000 compounds, 0.83% hits; AID 1347419; z-score (the deposit names both 25 µM and 10 µM);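 active = Z-score of -3 or lower, scaled per plate to the spread of control and sample wells; inactive = z-score above -3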;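 also: negative z-score means lost luminescence so less FERM oligomerization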
D1 allo mod: allosterically modulates the human D1 dopamine receptor; HEK293 D1, CRE-luciferase, dopamine EC30 potentiation; actives deviate in either direction; P21728; AID 641; 58,000 compounds, 5.9% hits; B-score at 10 µM;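 active = luminescence count or its row- and column-corrected plate score outside the 99.7% band of the plate's sample wells, on either side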
FAK inh: blocks human focal adhesion kinase activity; 97,000 compounds, 0.84% hits; inhibition, %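 (tested at 7 µM)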; biochemical FAK kinase activity assay; Q05397; in the data active = inhibition above about 19%;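 also: 0% = DMSO and 100% = reference compound high control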
DAT uptake mod: modulates human dopamine transporter uptake under cocaine. LLC-PK1 hDAT cells, [14C]-dopamine uptake with cocaine IC80; actives deviate in either direction. B-score at 10 µM. 110,000 compounds, 1.3% hits;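 active = Z score or B-score, a plate-position-corrected score, falls beyond the plate's 99.7% confidence bounds, in either direction; inactive = both scores lie inside the 99.7% bounds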;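 also: scored against the spread of the other compound wells on the same plate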
Mac1 fbg enh: CD11b/CD18-fibrinogen binding enhancement | P05107+P11215 | K562 CD11b/CD18 adhesion to fibrinogen, ATPlite luminescence | activation, % at 10 µM | 93,000 compounds, 0.07% hits | AID 1499;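 active = 10 µM primary screen giving 50% or more activity, confirmed by 40% or more on retest at that dose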
D1 PAM confirm: confirmation of human D1 dopamine receptor allosteric modulators | shares compounds with D1 allo mod | HEK293 D1 CRE-luciferase, dopamine EC30 potentiation; hits give high values | luminescence at 10 µM | 2,200 compounds, 88% hits | AID 642;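 active = luminescence in either of two replicates above the same-plate mean plus 3 SD of the low-dose dopamine control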
D1 ag no DA: activates D1 CRE-luciferase signal without dopamine present | shares compounds with D1 allo mod | HEK293 D1 CRE-luciferase, luminescence, no dopamine; hits give high values | luminescence at 10 µM | 1,900 compounds, 0.8% hits | AID 646; in the data active = luminescence above about 3900
Isoprot counter: isoproterenol response counter-screen activity for D1 modulators. shares compounds with D1 allo mod. HEK293 D1 CRE-luciferase, isoproterenol EC30 counter-screen. calls only at 10 µM. 2,200 compounds, 63% hits;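 active = luminescence in either replicate above plate mean of wells with a partly effective reference agonist dose plus 3 SD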;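 also: isoproterenol raises cAMP through native beta-adrenoceptor Gs so signal bypasses D1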
The depositor's hits bear a star. The full list was thinned out, with hits kept by preference.

c1ccc(CSc2nncn2-c2ccccn2)cc1 was read as CD11b adhes inh 0, Pyk2 oligo antag 0.98, D1 allo mod 7.9*, FAK inh 4, DAT uptake mod -0.00076, Mac1 fbg enh 1, D1 PAM confirm 12884*, D1 ag no DA 1752 and Isoprot counter active.
`CSc1nnc(-c2ccccc2)o1` gave CD11b adhes inh 1, Pyk2 oligo antag 0.13, D1 allo mod 1.5, FAK inh -2, DAT uptake mod -0.27 and Mac1 fbg enh -2.
Screening CCN(CC)CCCN(Cc1cc2ccc(C)c(C)c2[nH]c1=O)C(=O)NC1CCCCC1 returned Pyk2 oligo antag 0.56, FAK inh 2 and DAT uptake mod 1.7.
`CCC(C)(C(=O)NC1CCCC1)N(Cc1ccco1)C(=O)c1ccc2c(c1)OCO2` (configuration not stated) gave Pyk2 oligo antag 0.37, D1 allo mod 4.9*, FAK inh -4, DAT uptake mod -0.67, D1 PAM confirm 4332, D1 ag no DA 1468 and Isoprot counter inactive.
N#Cc1nc(-c2cccs2)oc1NCc1ccc2c(c1)OCO2 was read as CD11b adhes inh -10, Pyk2 oligo antag -0.43, D1 allo mod 16*, FAK inh 11, DAT uptake mod 0.14, Mac1 fbg enh -3, D1 PAM confirm 19192*, D1 ag no DA 1548 and Isoprot counter active.
Cc1cc(Oc2ccccc2)nc(-c2ccccc2)n1 was read as Pyk2 oligo antag 0.19, D1 allo mod 2.7*, FAK inh -9, DAT uptake mod -1.4, D1 PAM confirm 6804*, D1 ag no DA 1624 and Isoprot counter active.
Screening C#CCN(C#N)c1nc(NCC)nc(NC(C)C)n1 returned CD11b adhes inh -41, Pyk2 oligo antag -0.16, D1 allo mod 17*, FAK inh 2, DAT uptake mod -0.74, Mac1 fbg enh 7, D1 PAM confirm 18300*, D1 ag no DA 1652 and Isoprot counter active.
For O=C(C(Cc1ccccc1)NS(=O)(=O)c1cccc2cccnc12)N1CCc2ccccc21 (configuration not stated) the results were CD11b adhes inh -8, FAK inh 1, DAT uptake mod 0.37 and Mac1 fbg enh 6.
`CCOc1ncccc1C(=O)OCc1nnc(-c2ccccc2)o1` gave CD11b adhes inh -14, Pyk2 oligo antag 0, D1 allo mod 4.1*, FAK inh 0, DAT uptake mod 0.052, Mac1 fbg enh 0, D1 PAM confirm 13008*, D1 ag no DA 1620 and Isoprot counter inactive.
Screening Cc1cc(C)cc(C(=O)NC(CC(N)=O)c2ccc(NC3CCCCC3)c([N+](=O)[O-])c2)c1 (configuration not stated) returned DAT uptake mod -1.1.
For COc1ccc(OC)c(C2C(C(C)=O)=C(O)C(=O)N2CCC(=O)O)c1 (configuration not stated) the results were CD11b adhes inh -14, Pyk2 oligo antag 0.41, D1 allo mod 2.7*, FAK inh 13, DAT uptake mod 0.09, Mac1 fbg enh 1, D1 PAM confirm 4144, D1 ag no DA 1648 and Isoprot counter inactive.
For CCOc1ccc2nc(NC(=O)Nc3ccccc3)sc2c1 the results were CD11b adhes inh 12, Pyk2 oligo antag -0.89, FAK inh 1, DAT uptake mod 0.43 and Mac1 fbg enh -3.
For CCOC(=O)Cc1csc(NC(=O)COc2ccc(OC)cc2)n1 the results were CD11b adhes inh -7, FAK inh 3, DAT uptake mod 1.6 and Mac1 fbg enh -2.
Screening CSc1nc2ccc3nc(NC(=O)c4ccc(Cl)s4)sc3c2s1 returned CD11b adhes inh 21, FAK inh -1, DAT uptake mod -0.42 and Mac1 fbg enh 82.
`CCC(C)NC(=O)CS(=O)Cc1nc(-c2cccc(C)c2)oc1C` (configuration not stated) gave CD11b adhes inh 1, D1 allo mod 4.5*, FAK inh 3, DAT uptake mod -0.41, Mac1 fbg enh 0, D1 PAM confirm 5396, D1 ag no DA 1376 and Isoprot counter inactive.
CCC(=O)N1CCN(CCN=Cc2c(O)n(C3CCCCC3)c(=O)n(C3CCCCC3)c2=O)CC1 was read as D1 allo mod -0.13.
`CC(C)NC(=O)COc1ncnc2sccc12` gave Pyk2 oligo antag 3, FAK inh 6 and DAT uptake mod -1.5.
N#Cc1nc(-c2ccccc2F)oc1NCc1ccccc1 was read as CD11b adhes inh 7, D1 allo mod 7.9*, FAK inh 14, DAT uptake mod -0.19, Mac1 fbg enh 16, D1 PAM confirm 14936*, D1 ag no DA 1516 and Isoprot counter active.
For Cc1nn(C)cc1/C=N\NC(=O)c1ccc2c(c1)c(C)c(C)n2Cc1ccccc1 the results were CD11b adhes inh 3, Pyk2 oligo antag -1, FAK inh 1, DAT uptake mod 0.7 and Mac1 fbg enh -4.
O=C(CN1C(=O)NC2(CCc3ccccc3C2)C1=O)Nc1ccc(F)cc1 (configuration not stated) was read as CD11b adhes inh 8 and Mac1 fbg enh 2.
For CC(=O)NC1Sc2ccccc2N=C1c1ccccc1 (configuration not stated) the results were CD11b adhes inh -12, Pyk2 oligo antag -1, D1 allo mod 6.1*, FAK inh -4, DAT uptake mod 0.47, Mac1 fbg enh 2, D1 PAM confirm 7472* and Isoprot counter inactive.
CCCN1Cc2cccc(C(=O)NC3CCCC3)c2C1=O was read as CD11b adhes inh -13, Pyk2 oligo antag 0.67, D1 allo mod 12*, FAK inh -1, DAT uptake mod 0.88, Mac1 fbg enh 1, D1 PAM confirm 16648*, D1 ag no DA 1612 and Isoprot counter active.
`C=CCSc1nc(N)c2c(C)c(C)sc2n1` gave CD11b adhes inh -4, Pyk2 oligo antag 0.51, D1 allo mod 4.9*, DAT uptake mod -0.44, Mac1 fbg enh -2, D1 PAM confirm 18248*, D1 ag no DA 1540 and Isoprot counter active.

Screens: PubChem, several laboratories
